# Compounds with a hit are over-represented: about 8.3% of the library has one in this group of screens.
# BCR signal inh – blocks chronic active B-cell receptor signaling. ABC-DLBCL IkBa-CBG/CBR reporter, luminescence ratio, 4 h. Potency, µM (series often up to 46.1 µM), inactives show at the highest dose activity change, negative = inhibition, hits mostly inhibitors. 0.05% of 340,000 active; active means well fitted inhibition curve with a large enough effect in the signal ratio, with a control signal flat, not every such curve was filed as active; inconclusive means small, poorly fitted or top-dose-only effect, or effect the other way, or a change in a side signal; the % refers to the signal ratio;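 further: potency means the concentration at half of the fitted maximal effect; plate controls were basal doxycycline-induced cells for no effect and cells given 10 µM MG132 for full effect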
#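 Cell line TMD8 (human ABC DLBCL), stably expressing tet-inducible CBG68-IkBa fusion and CBR; IMDM/0.5% FBS; cpd up to 46 uM; dox induction, 4 h, 37C/5% CO2; dual luminescence; green/red ratio; MG132 control.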
# VP16 counter – inhibits Gal4-VP16 luciferase reporter, ROR gamma counter-screen; Drosophila S2 Gal4-VP16 UAS-luciferase, luminescence, 20 h; Potency, µM (highest dose often 53.6 µM), inactives show top-dose activity, negative = inhibition, most hits filed as inhibitors; 3.5% of 310,000 active; AID 2546;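 further: Gal4-VP16 expression switched on by copper sulfate through the metallothionein promoter; potency means the concentration at half of the fitted maximal effect; on the % scale 0 is the no-effect control and ±100 the full control effect; nearly all actives have a fitted effect of over 50% in size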
# RORgamma inh – inhibitors of mouse ROR gamma transcriptional activity; Drosophila S2 Gal4-RORgamma UAS-luciferase reporter, 20 h; Potency, µM (highest dose often 53.6 µM), for inactives: at the top dose activity change, negative = inhibition, actives largely listed as inhibitors; P51450; 5.4% of 310,000 active; further: potency means the concentration at half of the fitted maximal effect; on the % scale 0 is the no-effect control and ±100 the full control effect; nearly all actives have a fitted effect of over 60% in size
# Target sequence (P51450 whole entry, looked up, the tested form may be a part): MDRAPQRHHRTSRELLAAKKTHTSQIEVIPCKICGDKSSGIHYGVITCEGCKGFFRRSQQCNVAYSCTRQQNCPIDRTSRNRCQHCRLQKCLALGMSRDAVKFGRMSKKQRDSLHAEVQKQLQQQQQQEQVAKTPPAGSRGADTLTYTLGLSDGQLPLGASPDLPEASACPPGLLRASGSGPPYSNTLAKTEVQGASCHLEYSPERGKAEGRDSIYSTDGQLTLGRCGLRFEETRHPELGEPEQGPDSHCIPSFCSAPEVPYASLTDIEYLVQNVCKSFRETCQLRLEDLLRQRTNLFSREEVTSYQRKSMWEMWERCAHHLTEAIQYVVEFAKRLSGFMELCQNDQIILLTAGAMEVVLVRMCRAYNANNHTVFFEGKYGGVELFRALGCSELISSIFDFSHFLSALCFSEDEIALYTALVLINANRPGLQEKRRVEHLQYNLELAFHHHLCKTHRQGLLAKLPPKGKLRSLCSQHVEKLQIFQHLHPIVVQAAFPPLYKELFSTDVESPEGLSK
#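 Luminescence from a UAS-regulated Photinus luciferase reporter in stably transfected Drosophila Schneider cells is measured; decreased signal marks ROR gamma inhibition. Fusion expression is induced by 700 uM copper sulfate for 20 hr.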
# MCF10A rereplic – DNA re-replication induction in MCF 10a cells; MCF 10A DNA re-replication, Hoechst nuclear intensity, 48 h; AID 624296; Potency, µM (highest dose often 46.1 µM), without a hit: at the top dose activity, positive = re-replication, hits mostly activators; 2.9% of 350,000 active; further: potency means the concentration at half of the fitted maximal effect; % of control where 0% means no effect; nearly all actives have a fitted effect of over 50% in size
# SW480 rereplic – DNA re-replication induction in SW480 cells; SW480 DNA re-replication, Hoechst DNA content imaging, 48 h; Potency, µM (top dose mostly 46.1 µM), inactives show top-dose re-replication activation, usual class: activators; 1.8% of 340,000 active; further: potency means the concentration at half of the fitted maximal effect; % of control where 0% means no effect; nearly all actives have a fitted effect of over 55% in size
#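 Compounds, transferred as 23 nL by pin tool, were incubated with cells for 48 hr; DNA content per nucleus was then quantified by Hoechst staining and fluorescence plate imaging.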
# Giardia kill – kills Giardia lamblia | Giardia lamblia trophozoite viability | activity change, % at 7.66 µM, hits read low | 0.15% of 340,000 active | AID 540267; in the data active means activity change below about -80%; inconclusive means between about -30% and that limit;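 further: parasites exposed to compound for two days anaerobically before the ATP read; on the % scale 0 is the no-effect control and ±100 the full control effect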
#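 Media and compound were dispensed first, then trophozoites at 100 cells/well; plates sat 48 hrs at 37 deg C without oxygen before ATP luminescence reagent was added and read after 15-30 min at room temperature.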
# Starred values were filed as active, the others as inactive; ? = inconclusive; / = no result shown; [ ] = remark or other dose. Unless noted, the call rests on the fitted dose curve; in most records, active means well fitted curve in the direction sought with a large enough effect; inconclusive means small, poorly fitted or top-dose-only effect, or another doubt; inactive means no such curve, though single readings can be large; an effect the other way counts as inactive or inconclusive.
SMILES,BCR signal inh,VP16 counter,RORgamma inh,MCF10A rereplic,SW480 rereplic,Giardia kill
CCCCOc1ccc(S(=O)(=O)Nc2cccnc2)cc1,8.9%,11.2µM*,-31.2%,-5.4%,-1.8%,-10.3
COc1cccc(OCC(=O)Nc2ccncc2)c1,-0.2%,?,?,1.1%,-2.6%,3.7
Cn1c(/C(C#N)=C(\O)CN2CCN(Cc3ccccc3)CC2)nc2ccccc21,1.0%,22.4µM*,5.62µM*,-1.8%,2.3%,7.3
COc1ccc(/C=N/n2c(=O)[nH]c3c([nH]c4ccc(C)cc43)c2=O)cc1CN1CCOCC1,11.4%,-5.7%,-31.4%,4.1%,-6.9%,5.4
O=C(N/N=C/c1c[nH]c2ccccc12)c1cc(-c2ccccc2)n[nH]1,?,2.0%,20.1%,17.1%,-10.8%,-7.7
COCCn1c(SC(C)C(=O)Nc2ncc(Cl)cc2Cl)nc2ccccc21 (configuration not stated),16.4%,3.4%,-36.0%,-0.8%,3.4%,4.3
O=C(NN=C1CCCC1)c1cc(-c2ccc(F)cc2)nc2ccccc12,-18.7%,0.6%,?,0.7%,10.8%,16.4
Cc1ccc(NC(=S)N2CCC(c3ccc(C)cc3)C2)cc1 (configuration not stated),15.1%,20µM*,10µM*,-1.2%,0.1%,-9.9
COc1ccc(C(=O)/C=C2\C(=O)Nc3ccc(Br)cc32)cc1,/,/,/,7.31µM*,?,-21.9
Cc1c(/C=N/NC(=O)C2(O)c3ccccc3-c3ccccc32)cnn1C,1.1%,-16.3%,-22.2%,14.5%,-12.7%,29.3
O=C(N/N=C/c1c[nH]c2ccccc12)c1ccn[nH]1,?,-6.7%,42.4%,0.581µM*,-58.7%,30.9
CCN(CC)CCNc1nc(-n2nc(C)cc2C)nc2sc3c(c12)CC(C)(C)OC3,2.5%,?,2.24µM*,?,?,-1.5
COc1ccc(-c2cc(C(=O)N3CCOCC3)no2)cc1,?,?,10µM*,-0.5%,-1.0%,-10.3
FC(F)(F)c1cc(NC(=S)NC23CC4CC(CC(C4)C2)C3)cc(C(F)(F)F)c1,/,?,-17.7%,/,/,/
Cc1ccc(NC(=O)/C=C/c2ccc([N+](=O)[O-])s2)cc1,?,?,?,5.8µM*,8.2µM*,-12.7
COc1cc(S(=O)(=O)NCCCn2ccnc2)ccc1Cl,4.2%,/,/,?,-57.2%,-21.4
Oc1ccccc1C=NNC(=S)NN=Cc1ccccc1O,/,/,/,18.4µM*,3.66µM*,-1.7
CC1CCN(C(=O)COC(=O)CNC(=O)C23CC4CC(CC(C4)C2)C3)CC1,1.1%,/,/,-9.1%,-6.8%,-2.9
COc1cc(C)c(NC(=O)c2cccc(S(=O)(=O)N3CCCC3)c2)cc1OC,-2.5%,/,/,7.2%,-4.0%,12.4
CCOc1ccc(NC(=O)C(Cc2ccccc2)N2C(=O)c3cccc4cccc(c34)C2=O)cc1 (configuration not stated),?,?,12.1%,8.2µM*,9.2µM*,2.0
O=C1c2ccccc2-c2onc3ccc(N4CCCC4)c1c23,?,-9.5%,?,?,?,28.1
Cc1ccccc1CNC(=O)Cn1cnc(S(=O)(=O)N2CCCC2)c1,-0.2%,-3.3%,?,0.1%,-5.6%,-1.4
C/C(=N\NC(=S)NC1CCCCC1)c1ccccc1,-1.7%,?,?,5.6%,17.5%,2.2
COC(=O)C1=C(C)NC(=O)/C1=C\c1cc(C)n(-c2c(C)cccc2C)c1C,?,13.2%,-0.3%,5.8µM*,?,16.3
CC(=O)NCCn1c(C)cc2ccccc21,2.7%,2.8%,-6.1%,?,-9.3%,23.8
SMILES,BCR signal inh,VP16 counter,RORgamma inh,MCF10A rereplic,SW480 rereplic,Giardia kill
CCOc1ccccc1OCC(=O)Nc1nc2ccccc2[nH]1,?,?,5.62µM*,-3.1%,-4.3%,3.8
COC(=O)c1c(C)oc2ccc(N(C(=O)c3ccncc3)S(=O)(=O)c3ccc(C)cc3)cc12,?,7.08µM*,-39.4%,?,6.51µM*,2.1
O=C(Nc1ccccc1)c1ccc(S(=O)(=O)Nc2cccc(O)c2)cc1,?,?,?,?,?,3.7
CC=Cc1cc2c(c(=O)o1)C(=O)C(O)C(C)O2 (configuration not stated),/,/,/,11.6µM*,18.4µM*,12.8
Cc1ccc(Cl)cc1N1CCN(C(=O)C2CCN(c3nnc(-n4cccc4)s3)CC2)CC1,4.3%,11.2µM*,37.8%,?,11.7%,5.1
CCOc1ccccc1NC(=O)C(OC(=O)c1ccc(O)cc1)c1ccccc1 (configuration not stated),?,?,17.8µM*,8.9%,9.1%,3.7
Cc1ccc(-n2c(-c3cccnc3)n[nH]c2=S)c(C)c1,0.9%,?,?,2.7%,-13.8%,-0.7
CC(=O)N(C(C)=O)c1nc(-c2ccccc2)cn1/N=C/c1cccc([N+](=O)[O-])c1,1.1%,3.9%,8.0%,5.7%,-10.6%,4.6
O=C(NNC(=S)NC(=O)c1ccccc1)c1cccnc1,?,?,?,1.5%,0.8%,-6.9
COCCOC(=O)C1=C(C)NC2=C(C(=O)CC(C)(C)C2)C1c1cc2c(cc1Br)OCO2 (configuration not stated),-0.3%,1.8%,-22.6%,2.3%,1.6%,-2.9
CC(C)CC(=O)Nc1nc2ccc(S(=O)(=O)N3CCOCC3)cc2s1,-12.6%,5.5%,9.8%,?,18.4µM*,-14.7
Cc1[nH]n(-c2ccccc2)c(=O)c1C(=O)Nc1ccccc1,?,-10.6%,8.2%,1.6%,-8.0%,-3.9
CCCCC(=O)Nc1ccc(C(=O)Nc2ccc(S(=O)(=O)Nc3nccc(C)n3)cc2)cc1,3.6%,3.4%,36.1%,0.2%,-7.0%,6.3
COc1ccccc1CNC(=O)[C@@H]1CCCN1S(=O)(=O)c1ccc(Cl)cc1,5.6%,4.9%,-29.2%,-7.2%,-6.7%,8.6
O=C(N/N=C/c1ccc(-c2ccccc2[N+](=O)[O-])o1)c1cncc(Br)c1,-2.8%,5.01µM*,6.31µM*,9.7%,2.3%,-10.6
CN=C1S/C(=C\c2ccc(Cl)cc2)C(=O)N1C,6.2%,-9.0%,27.1%,?,23.1µM*,-1.4
CCc1cc2c(nc1CC)CCN(CC/C(C)=N/O[C@@H](C)CN1CCCc3nc(C)c(C)cc31)C2,/,5.5%[10 µM],0.0%[10 µM],/,/,/
COC(=O)CCC(=O)NC(=S)Nc1cc(Cl)ccc1Cl,?,?,10µM*,6.1%,9.9%,5.0
COC(=O)[C@H](Cc1ccccc1)NC(=O)[C@H]1C[C@@H]1[C@H](NC(=O)OCc1ccccc1)c1ccccc1,/,-20.4%,-0.2%,/,/,/
Cc1ccccc1S(=O)(=O)NC(=NCc1ccc(F)cc1)c1ccccc1,-1.3%,/,/,5.8%,-0.9%,-6.6
CC(=O)c1cccc(NC(=O)c2cc(=O)[nH]c3ccc(S(=O)(=O)N4CCOCC4)cc23)c1,0.6%,/,/,-0.6%,-1.3%,9.5
